High-throughput results: PubChem, several laboratories
This is a sample that favours compounds with a hit; in the whole collection about 3.3% have one here.
MazF activator: activators of E. coli MazEF toxin-antitoxin RNase; P0AE70; FAM/BHQ RNA-DNA oligo cleavage fluorescence, 5 h; activation, % at 20 µM; 350,000 compounds, 0.32% hits; in the data active = activation above about 50%
Target sequence (P0AE70 whole entry, looked up): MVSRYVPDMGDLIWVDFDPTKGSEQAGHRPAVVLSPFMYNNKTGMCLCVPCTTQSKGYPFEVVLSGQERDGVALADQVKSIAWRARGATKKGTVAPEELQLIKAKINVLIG
Anthrax LF inh2: anthrax lethal factor protease inhibition; P15917; multiplex microsphere protease cleavage assay, LF; inhibition, % at 10 µM; 360,000 compounds, 0.12% hits; note: plate controls were buffer without enzyme for full effect and enzyme alone for no effect
BoNT-F LC inh: inhibitors of Botulinum neurotoxin F light chain protease. inhibition, % at 10 µM. Multiplex microsphere protease cleavage assay, flow cytometry. AID 588497. 360,000 compounds, 0.22% hits; in the data active = inhibition above about 35%, passing the limit was not always enough; inconclusive = no clear call, values can overlap the other calls; note: plate controls were buffer without enzyme for full effect and enzyme alone for no effect
Bead autofluor: flagged as autofluorescent in microsphere protease counterscreen; compound autofluorescence counterscreen, microsphere flow cytometry; hits give high values; fluorescence intensity (test concentration not listed); 360,000 compounds, 3.1% hits; AID 624483; in the data active = fluorescence intensity above about 16000; inconclusive = no clear call, values can overlap the other calls
BoNT A protease: BoNT A light chain protease inhibition. AID 588499. multiplex microsphere protease substrate cleavage, flow cytometry. inhibition, % at 10 µM. 360,000 compounds, 0.17% hits; note: plate controls were buffer without enzyme for full effect and enzyme alone for no effect
PriA SSB inh: blocks PriA binding to SSB C-terminal tail; AID 1272365; inhibition, % at 33 µM; AlphaScreen SSBct-PriA binding, biotinylated peptide; 430,000 compounds, 0.6% hits; in the data active = inhibition mostly above about 37%, no sharp cut-off; inactive = mostly below about 20%;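 note: plate controls were negative control peptide for no effect and reference peptide for full effect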
An asterisk follows results filed as active; ? = inconclusive; . = no result shown. Cut-off read from the data, not from the text of the source, unless noted: active = inhibition above about 30%; inconclusive = no clear call, values can overlap the other calls; inactive = below that.

SMILES	MazF activator	Anthrax LF inh2	BoNT-F LC inh	Bead autofluor	BoNT A protease	PriA SSB inh
COc1ccccc1C(=O)Nc1ccc2oc(-c3ccc(F)cc3)nc2c1	-4.8	-0.2	-1.1	17405*	-1.9	-6.9
Cc1cc2ccccc2nc1SCC(=O)Nc1nc(-c2ccccc2)cs1	-15.5	-0.4	-2.4	16277*	-0.3	-6.2
CC(C)n1c(N2CCCC2)nc2c1c(=O)[nH]c(=O)n2C	-4.4	0.1	-11.6	3676	0.7	-8.8
O=C(COc1ccc(F)cc1)NCCn1ncc2c(=O)n(Cc3ccc(F)cc3)cnc21	.	.	.	.	.	0.0
c1ccc(-c2nc([P+](c3ccccc3)(c3ccccc3)c3ccccc3)c(N3CCCCCC3)o2)cc1	.	.	.	.	.	37.0*
O=C1CC(N2CCN(c3nc4ccccc4s3)CC2)C(=O)N1c1ccc(F)cc1 (centres undefined)	0.1	1.9	2.9	3148	-1.4	-9.7
COc1ccc(CC(=O)NCC(OC)c2cccc(F)c2)cc1OC (centres undefined)	.	.	.	.	.	-24.0
COC(=O)c1ccccc1NC(=O)c1cc(-c2ccco2)on1	-5.1	-0.1	-1.5	4529	0.3	-0.7
O=C(N=C1C(Cl)=C(Cl)C(=O)c2ccccc21)c1ccc(Cl)cc1	.	.	.	.	.	12.0
O=C(Oc1ccc2c(c1)O/C(=C\c1ccncc1)C2=O)c1ccccc1	219.5*	-1.3	2.1	2047	1.8	-22.6
O=C(C/C=N/OCc1ccc(Cl)cc1Cl)c1ccc(Cl)cc1	2.4	-3.1	-2.4	22103*	1.1	.
COc1cc(C(=O)NCCc2ccc(F)cc2)c([N+](=O)[O-])cc1OC	6.9	-0.7	-2.8	2495	-0.3	10.3
CCOC(=O)N1CCN(C(=O)c2cc(C)no2)CC1	4.8	-0.2	-0.6	4087	-0.2	98.2*
O=C(c1ccc(F)c(F)c1)N1CCN(Cc2nc3ccccc3[nH]2)CC1	.	.	.	.	.	-4.0
CS(=O)(=O)N(Cc1ccccc1)c1ccc(C(=O)NCc2ccccc2)cc1	-1.4	-11.1	3.7	22531*	2.4	-14.7
Cc1cccc(-n2c(-c3csc(C)c3)n[nH]c2=S)c1	-0.7	-7.9	-2.0	16396*	?	-9.2
COc1cc2[nH]c(=S)n(N(C(C)=O)C(C)=O)c(=O)c2cc1OC	4.7	0.4	1.0	22631*	2.2	-12.7
CON=Cc1ccc(Sc2ccccc2)c([N+](=O)[O-])c1	.	.	.	.	.	54.5*
c1cncc(-c2nc(NCCCn3ccnc3)c3ccccc3n2)c1	2.9	-3.1	-4.0	4325	0.3	40.2*
O=C(O)CNS(=O)(=O)c1cccc2nsnc12	3.5	3.5	-0.3	22948*	1.7	1.7
CC(=NNC(=O)c1ccc(Cl)cc1)c1ccccn1	.	.	.	.	.	45.0*
COc1cccc(-n2c(SCC(=O)Nc3nccs3)nnc2-c2c[nH]c3ccccc23)c1	.	.	.	.	.	16.0
Cc1ccc(OCc2ccc(C(=O)Nc3c(C)nn(Cc4c(F)c(F)c(F)c(F)c4F)c3C)o2)c([N+](=O)[O-])c1	0.8	-0.6	-2.0	23883*	-0.3	8.3
O=C(CCc1ccc(=O)n(Cc2ccccc2)n1)Nc1nc(-c2cccnc2)cs1	.	.	.	.	.	-13.0
O=C(NCCn1nc(-n2cncn2)ccc1=O)c1ccc(N2CCOCC2)cc1	.	.	.	.	.	-6.0
SMILES	MazF activator	Anthrax LF inh2	BoNT-F LC inh	Bead autofluor	BoNT A protease	PriA SSB inh
O=S(=O)(c1ccc(F)cc1)N1CCCC(c2nc(-c3ccc(F)cc3)no2)C1 (centres undefined)	-2.2	-3.0	-14.7	3995	-1.0	-8.2
O=[N+]([O-])c1cc(/C=N/O)ccc1SCc1ccccc1	6.3	-5.8	-4.8	22700*	?	.
CCn1cc(C(=O)OCC(=O)Nc2c(C)n(C)n(-c3ccccc3)c2=O)c(=O)c2ccc(C)nc21	3.4	-0.9	1.9	23317*	0.0	-1.4
Cc1ccc(CNC(=O)c2ccc(C#CC(C)(C)O)s2)cc1	-2.4	-1.5	-6.0	22677*	?	-14.2
Cc1nnc(SCCOC(N)=O)n1C	2.6	1.3	7.9	20927*	8.9	-2.7
CCn1nnnc1-c1ccc(OC)c(S(=O)(=O)Nc2ccc(C)c(C)c2)c1	-3.8	0.2	-27.8	2334	-2.0	-1.0
CCOc1ccc2[nH]c3c(N4CCN(c5ccccn5)CC4)ncnc3c2c1	4.2	-7.0	-11.6	18129*	-9.8	39.4*
O=C(COc1ccc(Cl)cc1Cl)Nc1ccc(CN2CCOCC2)cc1	2.3	1.9	-1.0	5822	-0.9	5.7
CCOc1ccc2c(C)c(C)c(=O)oc2c1OCC	7.2	-2.9	-2.6	23673*	-2.0	-15.2
O=C(Cn1cnc2c(-c3ccc(Cl)cc3)csc2c1=O)NCc1ccc(F)cc1	.	.	.	.	.	9.0
Cc1cc(C(=O)Nc2nc(C(=O)NCc3cccnc3)co2)no1	.	.	.	.	.	-9.0
N#C/C(C(N)=O)=C1/SC(Cc2cccc([N+](=O)[O-])c2)C(=O)N1c1ccccc1 (centres undefined)	.	.	.	.	.	-11.0
CCOC(=O)N1CCC(NC(=O)CCc2csc(NS(=O)(=O)c3ccc(F)cc3)n2)CC1	.	.	.	.	.	-20.0
CC1(C)N2CC3([N+](=O)[O-])CN1CC([N+](=O)[O-])(C2)C3	11.5	11.2	?	4500	?	-5.1
O=C(Cn1c(=O)oc2ccccc21)NCCn1nc(-c2ccco2)n(C2CC2)c1=O	.	.	.	.	.	-8.0
CCCS(=O)(=O)NCC1(c2cccs2)CCOCC1	.	.	.	.	.	-6.0
NNC1=NS(=O)(=O)c2ccccc21	.	.	.	.	.	28.0
CCOc1cc(CN2CCN(c3cccc(C(F)(F)F)c3)CC2)ccc1O	-2.2	-2.7	-0.8	20233*	1.1	11.5
COc1cccc(/C=C/C(=O)OCC(=O)c2c[nH]c3ccccc23)c1	-13.9	1.8	0.8	8437	3.4	-10.3
COc1ccc(C/C(=N\N=C(N)N)c2ccc(OC)cc2)cc1	.	.	.	.	.	-10.0
Cc1cc(C)c(C(=O)COC(=O)Cn2cnnn2)cc1C	-5.1	-0.2	4.3	14900	3.1	-5.0
C=CCNc1nc(C(=O)OCC(=O)c2ccc(F)cc2)cs1	-0.4	-4.8	10.6	4324	3.4	45.5*
CS(=O)(=O)N1CCN(c2ccc(-c3ccccn3)nn2)CC1	.	.	.	.	.	77.0*
COc1ccc(C(O)=C2C(=O)C(=O)N(c3cc(C)on3)C2c2cccc(OC)c2OC)cc1C (centres undefined)	.	.	.	.	.	-4.5
CCN(CC)S(=O)(=O)N1CCC(C(=O)NC2CCCc3ccccc32)CC1 (centres undefined)	-6.6	0.5	5.6	20617*	4.6	-6.0
Nc1nonc1-n1nnc(C(=O)NN=Cc2ccncc2)c1CSc1ccccc1	.	.	.	.	.	0.2
Cn1nnnc1Sc1ccc([N+](=O)[O-])cc1Cl	4.4	-1.8	1.4	4498	0.5	8.3
Cc1cccnc1NC(=O)C12CCC(C)(C(=O)O1)C2(C)C (centres undefined)	-1.3	-0.5	1.4	22033*	1.0	-7.8
O=C(NNC(=O)c1ccco1)c1cccc([N+](=O)[O-])c1	0.9	2.1	37.8*	4513	-1.4	-6.2
